Test results taken from article PMC7862700, “An all-to-all approach to the identification of sequence-specific readers for epigenetic DNA modifications on cytosine”.

Key:
Test in all cases: DAPPL (digital affinity profiling via proximity ligation, sequencing); 10 mM Tris-HCl pH 7.5, 50 mM NaCl, 1 mM DTT, 4% glycerol, room temperature, 30 min; GST-TFs on glutathione beads, 16-mer random dsDNA library, 0.1% formaldehyde crosslink after washing; high values mean tight binding
FEV = target: T1, FEV (Homo sapiens, UniProt Q99581 1-238); conditions: protein: recombinant; tags: N-terminal GST; dsDNA, one strand shown
T1 sequence: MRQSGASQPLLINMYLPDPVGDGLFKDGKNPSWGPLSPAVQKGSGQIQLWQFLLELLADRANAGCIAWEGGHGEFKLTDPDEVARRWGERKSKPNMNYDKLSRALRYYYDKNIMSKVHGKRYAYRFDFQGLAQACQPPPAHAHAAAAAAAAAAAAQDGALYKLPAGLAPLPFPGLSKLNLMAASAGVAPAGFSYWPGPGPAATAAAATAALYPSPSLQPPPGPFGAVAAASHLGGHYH
Outline: (§1)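 Yeast served to express human transcription factors as GST fusions, which were then captured on glutathione beads and labelled with DNA barcodes. Pooled with a tag-only sample, they were incubated with 200 nmole of a 16-mer random double-stranded DNA library for 30 min at room temperature in Tris/NaCl/DTT/glycerol buffer, washed, crosslinked with 0.1% formaldehyde, ligated by proximity, amplified by PCR and sequenced. Dividing each hexamer's read frequency for a factor by its frequency for the tag-only sample gives the binding signal.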

ETV5 = ETV5 (Homo sapiens, UniProt P41161 1-510); conditions: protein: recombinant; tags: N-terminal GST; dsDNA, one strand shown
ETV5, sequence (P41161 whole entry): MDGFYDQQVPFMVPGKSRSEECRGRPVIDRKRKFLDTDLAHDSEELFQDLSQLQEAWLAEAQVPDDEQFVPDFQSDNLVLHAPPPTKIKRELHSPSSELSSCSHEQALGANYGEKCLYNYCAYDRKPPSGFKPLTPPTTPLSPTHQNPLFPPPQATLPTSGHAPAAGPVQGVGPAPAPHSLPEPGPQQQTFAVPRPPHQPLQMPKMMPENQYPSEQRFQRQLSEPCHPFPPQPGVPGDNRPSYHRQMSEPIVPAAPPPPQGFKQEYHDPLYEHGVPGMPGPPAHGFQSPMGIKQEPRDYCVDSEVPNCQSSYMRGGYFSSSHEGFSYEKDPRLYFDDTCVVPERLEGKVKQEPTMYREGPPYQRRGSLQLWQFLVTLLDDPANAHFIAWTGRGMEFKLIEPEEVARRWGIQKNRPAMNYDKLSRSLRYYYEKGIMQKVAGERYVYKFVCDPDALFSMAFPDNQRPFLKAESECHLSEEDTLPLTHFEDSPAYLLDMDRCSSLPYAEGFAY
Outline: as §1

HSF1 = HSF1 (Homo sapiens, UniProt Q00613 1-529); conditions: protein: recombinant; tags: N-terminal GST; chain copies: 3; dsDNA, one strand shown
HSF1, sequence (Q00613 whole entry): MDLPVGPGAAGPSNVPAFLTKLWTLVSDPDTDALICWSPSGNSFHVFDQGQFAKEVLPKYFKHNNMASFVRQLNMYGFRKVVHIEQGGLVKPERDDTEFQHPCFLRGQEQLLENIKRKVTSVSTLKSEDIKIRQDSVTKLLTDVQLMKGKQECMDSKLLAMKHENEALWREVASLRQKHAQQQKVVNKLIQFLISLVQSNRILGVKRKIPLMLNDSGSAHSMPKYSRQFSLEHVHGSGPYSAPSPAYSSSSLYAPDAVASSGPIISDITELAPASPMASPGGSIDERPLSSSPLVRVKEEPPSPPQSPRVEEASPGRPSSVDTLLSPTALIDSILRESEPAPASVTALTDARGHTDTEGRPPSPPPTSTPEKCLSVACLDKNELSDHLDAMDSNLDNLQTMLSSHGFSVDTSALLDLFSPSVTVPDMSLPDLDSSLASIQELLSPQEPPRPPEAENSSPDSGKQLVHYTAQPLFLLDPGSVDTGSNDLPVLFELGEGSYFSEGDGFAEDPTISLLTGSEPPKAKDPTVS
Outline: as §1

SPIC = target: T2, SPIC (Homo sapiens, UniProt Q8N5J4 1-248); conditions: protein: recombinant; tags: N-terminal GST; dsDNA, one strand shown
T2 sequence: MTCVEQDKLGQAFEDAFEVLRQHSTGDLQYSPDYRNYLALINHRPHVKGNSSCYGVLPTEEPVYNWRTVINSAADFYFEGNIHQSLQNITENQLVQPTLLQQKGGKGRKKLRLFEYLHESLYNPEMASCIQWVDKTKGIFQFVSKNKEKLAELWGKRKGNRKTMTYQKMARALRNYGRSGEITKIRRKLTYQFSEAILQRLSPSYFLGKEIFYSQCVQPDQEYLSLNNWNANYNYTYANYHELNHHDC
Outline: as §1

ELF4 = ELF4 (Homo sapiens, UniProt Q99607 1-663); conditions: protein: recombinant; tags: N-terminal GST; dsDNA, one strand shown
ELF4, sequence (Q99607 whole entry): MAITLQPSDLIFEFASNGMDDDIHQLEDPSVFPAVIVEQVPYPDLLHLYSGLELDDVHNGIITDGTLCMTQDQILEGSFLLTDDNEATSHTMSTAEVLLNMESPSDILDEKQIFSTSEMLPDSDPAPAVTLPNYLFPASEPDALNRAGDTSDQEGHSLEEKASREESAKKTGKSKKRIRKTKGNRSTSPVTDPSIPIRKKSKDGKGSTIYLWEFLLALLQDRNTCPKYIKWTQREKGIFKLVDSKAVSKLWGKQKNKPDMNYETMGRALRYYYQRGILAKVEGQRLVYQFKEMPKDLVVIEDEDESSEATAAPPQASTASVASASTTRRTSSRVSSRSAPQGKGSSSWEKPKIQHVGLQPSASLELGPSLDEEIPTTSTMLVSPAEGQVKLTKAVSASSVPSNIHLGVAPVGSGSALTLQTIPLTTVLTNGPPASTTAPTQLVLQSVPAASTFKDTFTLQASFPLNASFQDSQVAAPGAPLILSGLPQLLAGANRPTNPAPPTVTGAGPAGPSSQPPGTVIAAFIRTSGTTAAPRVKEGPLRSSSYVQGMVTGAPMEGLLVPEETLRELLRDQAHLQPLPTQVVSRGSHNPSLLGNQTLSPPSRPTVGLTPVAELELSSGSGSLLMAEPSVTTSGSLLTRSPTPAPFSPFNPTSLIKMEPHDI
Outline: as §1

ELK4 = target: T3, ELK4 (Homo sapiens, UniProt P28324-2 1-405); conditions: protein: recombinant; tags: N-terminal GST; dsDNA, one strand shown
T3 sequence: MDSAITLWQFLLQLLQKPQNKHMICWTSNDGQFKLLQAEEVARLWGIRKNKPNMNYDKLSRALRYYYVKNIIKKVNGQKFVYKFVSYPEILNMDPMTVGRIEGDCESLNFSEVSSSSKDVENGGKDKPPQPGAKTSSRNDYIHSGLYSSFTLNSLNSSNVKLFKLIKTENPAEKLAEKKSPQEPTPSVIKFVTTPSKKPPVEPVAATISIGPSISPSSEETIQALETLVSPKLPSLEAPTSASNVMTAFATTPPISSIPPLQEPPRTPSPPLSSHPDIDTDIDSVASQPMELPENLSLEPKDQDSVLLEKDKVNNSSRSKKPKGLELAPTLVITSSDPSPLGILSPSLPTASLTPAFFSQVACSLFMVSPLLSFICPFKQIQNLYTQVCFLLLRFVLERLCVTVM
Outline: as §1

ETV2 = target: T4, ETV2 (Homo sapiens, UniProt O00321 1-342); conditions: protein: recombinant; tags: N-terminal GST; dsDNA, one strand shown
T4 sequence: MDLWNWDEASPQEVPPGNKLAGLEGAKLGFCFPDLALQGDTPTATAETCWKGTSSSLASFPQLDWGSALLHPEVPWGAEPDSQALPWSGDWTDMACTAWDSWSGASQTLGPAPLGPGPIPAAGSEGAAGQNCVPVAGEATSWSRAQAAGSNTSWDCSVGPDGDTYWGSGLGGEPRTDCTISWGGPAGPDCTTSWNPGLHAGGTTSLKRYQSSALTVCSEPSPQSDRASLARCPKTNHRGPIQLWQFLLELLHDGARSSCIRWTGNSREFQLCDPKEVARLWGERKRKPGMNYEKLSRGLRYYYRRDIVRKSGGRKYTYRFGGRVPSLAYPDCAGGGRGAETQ
Outline: as §1

ELF3 = target: T5, ELF3 (Homo sapiens, UniProt P78545 1-371); conditions: protein: recombinant; tags: N-terminal GST; dsDNA, one strand shown
T5 sequence: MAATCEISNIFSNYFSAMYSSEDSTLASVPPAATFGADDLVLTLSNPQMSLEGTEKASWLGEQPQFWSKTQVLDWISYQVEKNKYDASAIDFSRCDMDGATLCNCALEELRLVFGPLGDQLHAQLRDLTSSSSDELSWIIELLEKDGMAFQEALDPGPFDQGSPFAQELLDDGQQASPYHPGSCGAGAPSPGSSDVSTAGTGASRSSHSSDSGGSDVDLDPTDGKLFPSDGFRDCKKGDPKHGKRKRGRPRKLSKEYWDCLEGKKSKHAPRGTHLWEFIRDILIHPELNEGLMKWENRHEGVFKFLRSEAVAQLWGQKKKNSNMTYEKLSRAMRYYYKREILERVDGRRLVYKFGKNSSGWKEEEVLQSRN
Outline: as §1

ETV1 = ETV1 (Homo sapiens, UniProt P50549 1-477); conditions: protein: recombinant; tags: N-terminal GST; dsDNA, one strand shown
ETV1, sequence (P50549 whole entry): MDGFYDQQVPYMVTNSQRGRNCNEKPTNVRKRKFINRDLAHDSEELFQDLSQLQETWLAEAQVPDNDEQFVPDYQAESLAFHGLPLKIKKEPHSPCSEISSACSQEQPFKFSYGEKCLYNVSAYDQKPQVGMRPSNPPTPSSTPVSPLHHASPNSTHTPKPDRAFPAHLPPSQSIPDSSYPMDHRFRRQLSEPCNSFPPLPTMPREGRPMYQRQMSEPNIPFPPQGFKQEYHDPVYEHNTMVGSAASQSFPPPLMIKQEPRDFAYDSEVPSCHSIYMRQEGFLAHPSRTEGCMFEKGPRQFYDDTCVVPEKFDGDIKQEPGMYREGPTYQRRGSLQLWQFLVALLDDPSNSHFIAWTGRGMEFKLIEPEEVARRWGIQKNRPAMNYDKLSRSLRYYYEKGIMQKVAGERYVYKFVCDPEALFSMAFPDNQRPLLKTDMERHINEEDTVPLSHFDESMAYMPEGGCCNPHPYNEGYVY
Outline: as §1

ERF = target: T6, ERF (Homo sapiens, UniProt P50548 1-548); conditions: protein: recombinant; tags: N-terminal GST; dsDNA, one strand shown
T6 sequence: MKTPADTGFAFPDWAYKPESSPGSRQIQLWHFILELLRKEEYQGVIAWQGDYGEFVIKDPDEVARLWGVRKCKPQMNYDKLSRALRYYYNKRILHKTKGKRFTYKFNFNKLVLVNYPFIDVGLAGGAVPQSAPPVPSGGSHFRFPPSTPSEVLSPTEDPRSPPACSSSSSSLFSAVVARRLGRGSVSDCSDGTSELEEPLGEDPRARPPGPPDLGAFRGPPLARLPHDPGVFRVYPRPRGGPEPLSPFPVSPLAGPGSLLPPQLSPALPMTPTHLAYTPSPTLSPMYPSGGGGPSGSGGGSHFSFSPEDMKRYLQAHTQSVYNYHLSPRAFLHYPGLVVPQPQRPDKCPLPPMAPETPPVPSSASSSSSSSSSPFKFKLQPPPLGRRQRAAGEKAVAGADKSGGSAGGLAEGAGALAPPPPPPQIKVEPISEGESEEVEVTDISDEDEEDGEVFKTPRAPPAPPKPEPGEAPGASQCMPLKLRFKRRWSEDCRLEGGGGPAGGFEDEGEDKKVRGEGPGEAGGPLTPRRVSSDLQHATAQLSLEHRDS
Outline: as §1

ETV3L = target: T7, ETV3L (Homo sapiens, UniProt Q6ZN32 1-361); conditions: protein: recombinant; tags: N-terminal GST; dsDNA, one strand shown
T7 sequence: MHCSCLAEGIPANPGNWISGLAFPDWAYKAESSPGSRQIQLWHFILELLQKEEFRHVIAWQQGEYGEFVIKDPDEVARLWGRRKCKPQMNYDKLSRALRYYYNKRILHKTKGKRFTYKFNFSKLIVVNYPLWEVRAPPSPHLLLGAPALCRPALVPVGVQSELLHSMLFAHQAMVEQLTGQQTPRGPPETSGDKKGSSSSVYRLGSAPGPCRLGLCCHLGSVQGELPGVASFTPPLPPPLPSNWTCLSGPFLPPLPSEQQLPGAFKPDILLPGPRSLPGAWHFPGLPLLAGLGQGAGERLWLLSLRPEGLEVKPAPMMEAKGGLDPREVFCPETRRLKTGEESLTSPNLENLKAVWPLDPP
Outline: as §1

ETS2 = target: T8, ETS2 (Homo sapiens, UniProt P15036 1-469); conditions: protein: recombinant; tags: N-terminal GST; dsDNA, one strand shown
T8 sequence: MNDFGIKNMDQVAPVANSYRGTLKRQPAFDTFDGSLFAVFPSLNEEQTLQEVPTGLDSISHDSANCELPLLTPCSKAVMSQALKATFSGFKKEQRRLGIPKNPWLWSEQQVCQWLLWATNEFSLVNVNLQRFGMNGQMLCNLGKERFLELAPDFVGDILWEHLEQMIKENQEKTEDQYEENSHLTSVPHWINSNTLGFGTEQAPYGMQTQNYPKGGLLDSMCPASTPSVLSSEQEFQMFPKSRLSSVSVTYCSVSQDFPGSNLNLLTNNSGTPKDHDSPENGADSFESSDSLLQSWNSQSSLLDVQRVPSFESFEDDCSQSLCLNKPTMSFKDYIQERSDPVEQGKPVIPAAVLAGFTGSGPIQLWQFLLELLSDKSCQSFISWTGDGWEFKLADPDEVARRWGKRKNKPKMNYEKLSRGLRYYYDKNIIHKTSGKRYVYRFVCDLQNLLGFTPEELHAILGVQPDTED
Outline: as §1

SPDEF = target: T9, SPDEF (Homo sapiens, UniProt O95238 1-335); conditions: protein: recombinant; tags: N-terminal GST; dsDNA, one strand shown
T9 sequence: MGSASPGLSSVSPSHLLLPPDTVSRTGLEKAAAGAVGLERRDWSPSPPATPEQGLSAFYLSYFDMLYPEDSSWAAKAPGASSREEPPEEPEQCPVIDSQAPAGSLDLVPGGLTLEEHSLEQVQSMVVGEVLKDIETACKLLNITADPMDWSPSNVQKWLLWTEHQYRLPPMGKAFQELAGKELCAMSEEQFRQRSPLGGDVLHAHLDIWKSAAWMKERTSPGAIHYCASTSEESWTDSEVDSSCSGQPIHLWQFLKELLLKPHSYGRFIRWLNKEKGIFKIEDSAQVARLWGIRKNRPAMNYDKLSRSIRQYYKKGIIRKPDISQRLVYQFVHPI
Outline: as §1

ETV7 = target: T10, ETV7 (Homo sapiens, UniProt Q9Y603 1-341); conditions: protein: recombinant; tags: N-terminal GST; dsDNA, one strand shown
T10 sequence: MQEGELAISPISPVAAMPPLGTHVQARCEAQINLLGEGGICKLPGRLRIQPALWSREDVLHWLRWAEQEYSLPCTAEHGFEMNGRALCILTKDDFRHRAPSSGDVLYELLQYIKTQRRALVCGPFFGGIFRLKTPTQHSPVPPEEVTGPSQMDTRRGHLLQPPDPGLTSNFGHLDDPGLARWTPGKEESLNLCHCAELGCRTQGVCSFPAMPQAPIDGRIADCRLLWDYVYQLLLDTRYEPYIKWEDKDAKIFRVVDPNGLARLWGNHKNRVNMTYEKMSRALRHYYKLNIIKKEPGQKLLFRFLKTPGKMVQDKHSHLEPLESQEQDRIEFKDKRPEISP
Outline: as §1

ELF5 = target: T11, ELF5 (Homo sapiens, UniProt Q9UKW6-2 1-255); conditions: protein: recombinant; tags: N-terminal GST; dsDNA, one strand shown
T11 sequence: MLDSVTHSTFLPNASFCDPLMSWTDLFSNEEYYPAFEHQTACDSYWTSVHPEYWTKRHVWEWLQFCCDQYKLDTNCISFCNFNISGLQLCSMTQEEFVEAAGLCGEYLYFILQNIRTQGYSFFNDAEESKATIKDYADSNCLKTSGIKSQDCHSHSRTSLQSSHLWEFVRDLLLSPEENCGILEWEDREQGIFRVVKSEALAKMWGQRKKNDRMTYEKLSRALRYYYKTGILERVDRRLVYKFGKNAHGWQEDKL
Outline: as §1

ETV3 = target: T12, ETV3 (Homo sapiens, UniProt P41162-2 1-143); conditions: protein: recombinant; tags: N-terminal GST; dsDNA, one strand shown
T12 sequence: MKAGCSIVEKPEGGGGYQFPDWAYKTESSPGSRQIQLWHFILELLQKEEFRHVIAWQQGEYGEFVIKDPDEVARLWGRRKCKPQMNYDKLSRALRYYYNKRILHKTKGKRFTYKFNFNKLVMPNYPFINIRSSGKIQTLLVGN
Outline: as §1

ETV6 = ETV6 (Homo sapiens, UniProt P41212 1-452); conditions: protein: recombinant; tags: N-terminal GST; dsDNA, one strand shown
ETV6, sequence (P41212 whole entry): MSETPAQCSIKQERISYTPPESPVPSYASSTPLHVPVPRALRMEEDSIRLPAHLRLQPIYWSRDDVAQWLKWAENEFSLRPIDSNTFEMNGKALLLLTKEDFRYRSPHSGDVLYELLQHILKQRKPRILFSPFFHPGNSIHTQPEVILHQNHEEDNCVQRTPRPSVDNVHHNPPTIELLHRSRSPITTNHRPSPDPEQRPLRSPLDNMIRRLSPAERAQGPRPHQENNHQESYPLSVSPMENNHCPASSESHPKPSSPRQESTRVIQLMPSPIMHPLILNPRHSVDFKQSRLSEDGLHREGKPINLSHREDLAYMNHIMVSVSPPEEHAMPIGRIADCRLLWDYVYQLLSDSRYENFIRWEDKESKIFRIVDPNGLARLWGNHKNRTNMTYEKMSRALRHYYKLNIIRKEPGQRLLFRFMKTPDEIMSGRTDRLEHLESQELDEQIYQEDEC
Outline: as §1

## CAACGA
FEV
  binding signal: 1.01 fold enrichment (6-mer frequency, TF over GST control)
ETV5
  binding signal: 1.02 fold enrichment (6-mer frequency, TF over GST control)
HSF1
  binding signal: 1 fold enrichment (6-mer frequency, TF over GST control)
SPIC
  binding signal: 1.1 fold enrichment (6-mer frequency, TF over GST control)
ELF4
  binding signal: 1.1 fold enrichment (6-mer frequency, TF over GST control)
ELK4
  binding signal: 1.14 fold enrichment (6-mer frequency, TF over GST control)
ETV2
  binding signal: 1.01 fold enrichment (6-mer frequency, TF over GST control)
ELF3
  binding signal: 1.08 fold enrichment (6-mer frequency, TF over GST control)
ETV1
  binding signal: 1 fold enrichment (6-mer frequency, TF over GST control)
ERF
  binding signal: 1.05 fold enrichment (6-mer frequency, TF over GST control)
ETV3L
  binding signal: 1.08 fold enrichment (6-mer frequency, TF over GST control)
ETS2
  binding signal: 1.11 fold enrichment (6-mer frequency, TF over GST control)
SPDEF
  binding signal: 1.01 fold enrichment (6-mer frequency, TF over GST control)
ETV7
  binding signal: 1.05 fold enrichment (6-mer frequency, TF over GST control)
ELF5
  binding signal: 1.01 fold enrichment (6-mer frequency, TF over GST control)
ETV3
  binding signal: 1.07 fold enrichment (6-mer frequency, TF over GST control)
ETV6
  binding signal: 1.04 fold enrichment (6-mer frequency, TF over GST control)
